The text below walks through data of PubChem BioAssay (Tox21).

A short description of experiment [1]: qHTS RealTime-Glo MT Cell Viability Assay in HEK293 cells - 40 hour (AID 1224874). Further: nearly all actives have a fitted effect of over 50% in size. Further: potency means the concentration at half of the fitted maximal effect. Particulars: RealTime-Glo luminescence; max response: stronger effect = lower value. The method in brief: (§1)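 HEK293 cells mixed with RealTime-Glo reagents (NanoLuc plus cell-permeant prosubstrate) at 600 cells/well, preincubated 5 h at 37 C/5% CO2, then given 23 nL compound in DMSO. Nonlytic luminescence from viable cells was read at 0, 8, 16, 24, 32 and 40 h.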
For orientation: In qHTS, concentration-response curves come from the screen itself.

Experiment [2] can be described thus: A CellTox Green Cytotoxicity Assay to monitor cytotoxicity in HEK293 cells - 24 hour (AID 1224875). Further: nearly all actives have a fitted effect of over 45% in size. Further: potency means the concentration at half of the fitted maximal effect. Summed up:
(§2)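 HEK293 cells premixed with CellTox Green dye were seeded at 600 cells/well and left 5 h at 37 C/5% CO2 before pin transfer of 23 nL compound in DMSO. Fluorescence from dye bound to dead-cell DNA was read during 40 h treatment.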

The nature of experiment [3]: A CellTox Green Cytotoxicity Assay to monitor cytotoxicity in HepG2 cells - 16 hour (AID 1224876). Further: nearly all actives have a fitted effect of over 45% in size. Further: potency means the concentration at half of the fitted maximal effect. Summed up: (§3)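 HepG2 cells were seeded together with the CellTox Green dye at 600 cells/well, left 5 h at 37 C/5% CO2, then given compounds in DMSO. Fluorescence from dye bound to dead-cell DNA was read repeatedly over 40 h of treatment at 37 C.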
Experiment [4] is described as follows: qHTS RealTime-Glo MT Cell Viability Assay in HepG2 cells - 32 hour (AID 1224877). Further: nearly all actives have a fitted effect of over 55% in size. Further: potency means the concentration at half of the fitted maximal effect. The method in brief:
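qHTS, HepG2, 600 cells/well, RealTime-Glo (NanoLuc + prosubstrate) added with cells; 5 h preincubation; DMSO compound addition; 37 C; luminescence at 0/8/16/24/32/40 h.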

A short description of experiment [5]: A CellTox Green Cytotoxicity Assay to monitor cytotoxicity in HepG2 cells - 40 hour (AID 1224879). Further: nearly all actives have a fitted effect of over 40% in size. Further: potency means the concentration at half of the fitted maximal effect. The method in brief:
as §3

Experiment [6] can be described thus: qHTS RealTime-Glo MT Cell Viability Assay in HEK293 cells - 0 hour (AID 1224880). Further: top concentration of the series differs between compounds; nearly all actives have a fitted effect of over 45% in size. Summed up: as §1
Experiment [7] can be described thus: A CellTox Green Cytotoxicity Assay to monitor cytotoxicity in HEK293 cells - 32 hour (AID 1224881). Further: nearly all actives have a fitted effect of over 40% in size. Further: potency means the concentration at half of the fitted maximal effect. The method in brief:
as §2

The nature of experiment [8]: A CellTox Green Cytotoxicity Assay to monitor cytotoxicity in HepG2 cells - 32 hour (AID 1224883). Further: nearly all actives have a fitted effect of over 50% in size. Further: potency means the concentration at half of the fitted maximal effect. Summed up:
as §3

Experiment [9] in a line: A CellTox Green Cytotoxicity Assay to monitor cytotoxicity in HepG2 cells - 24 hour (AID 1224878). Further: nearly all actives have a fitted effect of over 45% in size. Summed up:
as §3

Experiment [10] can be described thus: A CellTox Green Cytotoxicity Assay to monitor cytotoxicity in HepG2 cells - 0 hour (AID 1224882). Further: nearly all actives have a fitted effect of over 35% in size. Further: potency means the concentration at half of the fitted maximal effect. Summed up: as §3

Unmarked numbers belong to inactive results. Records with an inconclusive call do not appear. Calls of active or inactive are those of the source. The call rests on the fitted dose curve; in most records, active means well fitted curve in the direction sought with a large enough effect in the repeat runs; inconclusive means weak or mixed curves; inactive means no such curve, though single readings can be large; an effect the other way counts as inactive or inconclusive.
On the % scale 0 is the no-effect control and ±100 the full control effect.

For the molecule `C/C(=N\[Si](C)(C)C)O[Si](C)(C)C`, the max response in experiment [1] was -1.35%. For the same molecule, the Potency entry in experiment [2], in experiment [3], in [4], in [5], in [6] and in experiment [7] was “inactive” in each case. Also, in [8], the Potency result was “inactive”.

With `C=CC(C)(C)O`, the max response in [1] is 6.97%. For the same molecule, the Potency entry in experiment [2], in experiment [3], in experiment [4], in experiment [5], in experiment [6] and in experiment [7] was “inactive” each time. In addition, the Potency entry in experiment [8] is “inactive”.

As to `O=c1cc[nH]cc1`, the max response in experiment [1] is 1.32%. In addition, the Potency result in experiment [2], in experiment [4], in experiment [9], in experiment [5], in [6] and in [7] was “inactive” each time. For the same molecule, the Potency entry in experiment [10] and in experiment [8] was “inactive” throughout.

On to `c1ccc2occc2c1`, for which the max response in experiment [1] was 2.38%. For the same molecule, the Potency result in [2], in [4], in experiment [9], in experiment [5], in experiment [6] and in [7] was “inactive” each time. Further, the Potency result in [10] and in [8] was “inactive” in each case.

For `O=[N+]([O-])c1ccc(O)c2ncccc12`, the Potency in experiment [1] was 9.52 µM (active); in experiment [5] it was 4.25 µM (active). Moreover, the Potency result in experiment [2], in experiment [4], in [9], in experiment [6] and in experiment [7] was “inactive” each time.

For `Nc1cc([N+](=O)[O-])cc(Cl)c1O`, the max response in experiment [1] is -6.05%. Moreover, the Potency entry in [2], in experiment [4], in experiment [9], in experiment [5], in experiment [6] and in experiment [7] was “inactive” in each case. For the same molecule, the Potency result in experiment [10] and in [8] was “inactive” each time.

With `Cc1ccc(N=Nc2c(O)ccc3ccccc23)c(C)c1`, the max response in experiment [1] was -8.3%. The Potency entry in experiment [2], in [3], in [4], in experiment [9], in experiment [5] and in experiment [7] was “inactive” in each case. The Potency result in [10] and in experiment [8] was “inactive” in each case.

Consider `CCCCCCCCCCCC(=O)Cl`, for which the max response in experiment [1] is 0.0053%. The Potency entry in [2], in experiment [3], in [4], in experiment [5], in experiment [6] and in [7] was “inactive” throughout. For the same molecule, the Potency result in experiment [10] and in [8] was “inactive” each time.

For the molecule `CC(=O)CC(N)=O`, the max response in [1] was 14.8%. The Potency entry in [2], in [3], in [4], in [9], in experiment [5] and in experiment [6] was “inactive” in each case. Moreover, the Potency result in experiment [7] and in experiment [8] was “inactive” each time.

As to `Cc1cc(C)c(O)c(C(C)(C)C)c1`, the max response in [1] is -8.82%. The Potency in experiment [2] is 24.5 µM (active); in [7], 27.5 µM (active). Further, the Potency entry in [3], in experiment [4], in experiment [5], in [6], in experiment [10] and in [8] was “inactive” throughout.

For the molecule `Oc1ccc(Cl)cc1C1CCCC1`, the max response in experiment [1] was -29.3%. The Potency in [2] was 54.9 µM (active); in experiment [3], 54.9 µM (active); in experiment [5] it was 54.9 µM (active); in [7] it was 49 µM (active); in experiment [8], 54.9 µM (active). Also, the Potency entry in experiment [4], in [6] and in experiment [10] was “inactive” in each case.

In the case of `COc1cc(/C=C/C(=O)CC(=O)/C=C/c2ccc(O)c(OC)c2)ccc1O`, the Potency in [1] was 22 µM (active); in experiment [2] it was 43.9 µM (active); in [3], 49.3 µM (active); in experiment [5], 19.6 µM (active); in experiment [7], 39.2 µM (active); in experiment [10], 43.9 µM (active). Moreover, the Potency in experiment [8] is 49.3 µM (active).

For the molecule `CCC(O)CO` (configuration not stated), in [1], the max response was -1.31%. The Potency entry in experiment [2], in experiment [4], in experiment [9], in experiment [5], in experiment [6] and in experiment [7] was “inactive” in each case. Besides, the Potency entry in experiment [10] and in experiment [8] was “inactive” in each case.

Take `c1ccc(C[P+](c2ccccc2)(c2ccccc2)c2ccccc2)cc1`: the Potency in experiment [1] was 1.38 µM (active); in experiment [5] it was 19.5 µM (active); in experiment [8], 21.9 µM (active). The Potency result in [2], in experiment [3], in experiment [4], in [6] and in experiment [10] was “inactive” in each case.

Turning to `CN1CCN(C)CC1`, in experiment [1], the max response was 7.77%. In addition, the Potency entry in experiment [2], in [3], in experiment [4], in experiment [5], in experiment [6] and in experiment [7] was “inactive” each time. In addition, the Potency result in [10] and in experiment [8] was “inactive” in each case.

`Cc1ccc(C=O)cc1`: the max response in experiment [1] was 7.49%. Besides, the Potency entry in experiment [2], in experiment [3], in [4], in experiment [5], in experiment [6] and in experiment [7] was “inactive” throughout. Further, the Potency result in experiment [8] was “inactive”.

`CC(C)(c1ccc(Oc2ccc(N)cc2)cc1)c1ccc(Oc2ccc(N)cc2)cc1`: the Potency in experiment [1] is 21.9 µM (active). For the same molecule, the Potency result in experiment [2], in experiment [3], in experiment [4], in experiment [5], in experiment [6] and in experiment [7] was “inactive” each time. In addition, the Potency result in experiment [10] and in experiment [8] was “inactive” each time.

For `[Cl][Eu]([Cl])[Cl]`, the max response in [1] is -1.1%. Further, the Potency result in [2], in experiment [3], in experiment [4], in [9], in experiment [5] and in experiment [6] was “inactive” throughout. Also, the Potency entry in [7] and in experiment [8] was “inactive” each time.

In the case of `Cc1cc(Br)ccc1NC(=O)CCl`, the Potency in experiment [1] was 19.5 µM (active); in experiment [4] it was 43.6 µM (active). The Potency entry in [2], in [3], in experiment [6] and in experiment [10] was “inactive” throughout.

Turning to `Brc1cc(Br)cc(Br)c1`, the max response in experiment [1] is 0.239%. Also, the Potency result in [2], in experiment [4], in experiment [9], in experiment [5], in experiment [6] and in experiment [7] was “inactive” each time. Moreover, the Potency entry in experiment [10] and in [8] was “inactive” throughout.

Consider `N#CCCOCCC#N`, for which, in [1], the max response was 2.28%. In addition, the Potency entry in experiment [2], in [3], in experiment [4], in experiment [9], in experiment [5] and in experiment [6] was “inactive” each time. Further, the Potency entry in experiment [7] and in [8] was “inactive” in each case.

For `CC1CCC(C(C)(C)O)CC1` (configuration not stated), in experiment [1], the max response was 0.893%. Also, the Potency entry in experiment [2], in experiment [3], in experiment [4], in [5], in experiment [6] and in [7] was “inactive” each time. Besides, the Potency result in experiment [10] and in [8] was “inactive” in each case.
